40 sequences from the supplement of paper PMC6555819 can be followed below.

One test relates to LXRb homodimer (NR concentration 270 nM). The experiment in a line: PBM binding z-score (relative to random genomic background probes); higher = stronger binding; sequences stand for … in GC…GCGATTGACAGCGTAGAATGAAGG
Summed up:
(§1)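 On custom Agilent 4×180K arrays, double-stranded probes with 34-nt variable regions carried direct-repeat seeds, single-nucleotide variants, half-site ablations or random human genomic background. Ligand-free nuclear receptor dimers were applied for 1 h, and binding was read with antibodies against each partner (one per run). Binding z-scores come from regression-normalized fluorescence, with the random background probes as reference.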
Regarding TAGCCTAGGTCATTGGGCCACTATAGTACGCATC, the PBM binding z-score worked out at 0.679.
Still for that read-out and setting: as for TAGCCTAGGACATTGGGCCAGTATAGTACGCATC, the figure is -0.541; as for ATCTCTAGGTAAGACTCGGTTCAGTGAAGAACGC, 1.07.
Same read-out and setting: as for ACTAGCAGGCCAAGGGTCTCTCAAGATTAGTCCG, the figure is -1.05; as for CCTAGCAGGCCAGGGTCACTCTAGCATTTCGCTT, -0.953.
On the same count and under the same terms, then GCTTGTTGGTCAGTAAAAGGTCACACACCGGTCG, with 1.25; and TCATATAGGTAAACAGGTGAAAGTGCGTAAGTTA, with 0.114.
Consider ATCTCTAGGCAAAGTTCAGTGAAAGATCGATAGA, for which the PBM binding z-score was found to be 0.16.
For the sequence ATCTCTAGTTAAAGTTCAGTGAAAGATCGATAGA, the PBM binding z-score is 1.33.
Same read-out and setting: then CCGACTGGGGCAAAGGTTACTATACTCAGTACGA, with -0.765; and TCTTGCAGATCAAGCAGGTTAAGAAAGCCTGAGT, with -0.667.
The same measure, in the same setting: as for CGTACTGGGCCATTCAGAGGTCATTGATCATATG, the figure is 0.57.
Same read-out and setting: then CGACAAAGTTCAACTAAGGTAACGTAAAGCACGC, with 1.92.
For the sequence TCGGCTAGGTCAACGATGGTCAGCTAATCTGCTA, the PBM binding z-score is -0.717.
The same measure, in the same setting: then AGAATGAGGTGACCAAAGATCAGGGAAACGCTTG, with -0.291.
For the sequence GCGACTGGGGCAAAGCAGGTTACGATAAGGTTGG, the PBM binding z-score was -0.982.
Still for that read-out and setting: as for TCAAATAGGTAATACAGGTGAAAGTCGGCATCTA, the figure is 0.0118; as for GTAACGAGGGCATTCGAGTTGATAGCATGGCGAT, -0.321; as for CCTATTTGTTGACCATAAGGGCAACCGAAGCTCG, 1.12.
On the same count and under the same terms, then CCGGCTAGGTCATGGTCAGCTAATCTACAGTATG, with 0.207; and CCAGACAGGTGAAAGGGAACTCAGTCTGGTACGC, with -0.681; and CGAACTAGGTCATCCAGGGCAGTGAATACATTGA, with -0.0808.
The same measure, in the same setting: then CCGAGAAGGTTATGGGGCATTCAGGCAACGGTGA, with -0.242; and TAGCCTAGGTCATTCAGGGGCCAGTATAGAAAGC, with 0.97; and CCGAGTAGGTTATGGGGCATGCAGGCAACGGTGA, with -0.337.
Regarding GGAACGAGGGCAAGATGATAGCAGAGTTTGATGG, the PBM binding z-score was -0.415.
Same read-out and setting: then CGAACTAGGTCAGAACAGGACAGTGGAGGATGAT, with -0.2.
On the same count and under the same terms, then TCATATCGGTAAAGGTGAAAGTCGAACGATATGA, with -0.304; and TCTAGCAGGCCAAAGGGTCACTCAAGAGGTACGG, with -0.592.
The same measure, in the same setting: as for ATCGAAAGGTCGCGAGGTGAGTATACAGAAAGGC, the figure is -0.0982; as for CGTCCAAGGTCAAGGTCATTGAAAGAGACTCGAA, 1.4; as for CGTCAAAGTTCAGCTAAGGTAACGTAAAGCACGC, 0.319.
Take CCGAGTAGTTTATGGGGCATTCAGGCAACGGTGA: the PBM binding z-score was -0.0668.
Same read-out and setting: then CCAGACAGGTGCGAAGGTAACTCAGCCTCGATTA, with -0.755.
On the same count and under the same terms, as for ACAGACAGGTGATGAAGGTAACTGAGGCTATCAT, the figure is -0.411; as for AGGCAAAGTTCATCTAGGTAACGTAAGATATGCT, 1.35.
In the case of AGAATGAGGTTATACGTTGATCAGGGAAGAAAGT, the PBM binding z-score stood at 0.0742.
Still for that read-out and setting: then TCTTGTAGATCAGCAGGTTAATAAAGCTGGCCAA, with -0.339; and GTACCAGGGTGAATAGGTCGTTGATGAGTAGGCG, with -0.461.
Still for that read-out and setting: then CCGACAGGGGCAAAGGTTACCATACTCAGTACGA, with -0.622.

The test system of another test is PPARa:RXRa (NR concentration 270 nM, RXRa partner concentration 90 nM). The test is described as above. Summed up:
as §1
On to TAGCCTAGGTCATTGGGCCACTATAGTACGCATC, for which the PBM binding z-score is 3.99.
TAGCCTAGGACATTGGGCCAGTATAGTACGCATC: the PBM binding z-score was -0.477.
The same measure, in the same setting: then ATCTCTAGGTAAGACTCGGTTCAGTGAAGAACGC, with -0.0579.
Same read-out and setting: as for ACTAGCAGGCCAAGGGTCTCTCAAGATTAGTCCG, the figure is 0.948; as for CCTAGCAGGCCAGGGTCACTCTAGCATTTCGCTT, 2.59; as for GCTTGTTGGTCAGTAAAAGGTCACACACCGGTCG, 4.42.
In the case of TCATATAGGTAAACAGGTGAAAGTGCGTAAGTTA, the PBM binding z-score worked out at 3.19.
On the same count and under the same terms, then ATCTCTAGGCAAAGTTCAGTGAAAGATCGATAGA, with 1.95.
Regarding ATCTCTAGTTAAAGTTCAGTGAAAGATCGATAGA, the PBM binding z-score is 1.78.
Still for that read-out and setting: then CCGACTGGGGCAAAGGTTACTATACTCAGTACGA, with 4.86.
Still for that read-out and setting: as for TCTTGCAGATCAAGCAGGTTAAGAAAGCCTGAGT, the figure is 0.293; as for CGTACTGGGCCATTCAGAGGTCATTGATCATATG, 3.88; as for CGACAAAGTTCAACTAAGGTAACGTAAAGCACGC, 4.93.
TCGGCTAGGTCAACGATGGTCAGCTAATCTGCTA yielded a PBM binding z-score of 3.14.
AGAATGAGGTGACCAAAGATCAGGGAAACGCTTG: the PBM binding z-score is 2.24.
GCGACTGGGGCAAAGCAGGTTACGATAAGGTTGG: the PBM binding z-score is 1.47.
On the same count and under the same terms, then TCAAATAGGTAATACAGGTGAAAGTCGGCATCTA, with 2.04; and GTAACGAGGGCATTCGAGTTGATAGCATGGCGAT, with 1.72; and CCTATTTGTTGACCATAAGGGCAACCGAAGCTCG, with 0.847.
CCGGCTAGGTCATGGTCAGCTAATCTACAGTATG registered a PBM binding z-score of 3.42.
On the same count and under the same terms, then CCAGACAGGTGAAAGGGAACTCAGTCTGGTACGC, with 1.63; and CGAACTAGGTCATCCAGGGCAGTGAATACATTGA, with 5.08; and CCGAGAAGGTTATGGGGCATTCAGGCAACGGTGA, with 2.89.
The same measure, in the same setting: as for TAGCCTAGGTCATTCAGGGGCCAGTATAGAAAGC, the figure is 3.78.
Same read-out and setting: as for CCGAGTAGGTTATGGGGCATGCAGGCAACGGTGA, the figure is 1.93; as for GGAACGAGGGCAAGATGATAGCAGAGTTTGATGG, 1.25.
As to CGAACTAGGTCAGAACAGGACAGTGGAGGATGAT, the PBM binding z-score came out at 2.93.
For TCATATCGGTAAAGGTGAAAGTCGAACGATATGA, the PBM binding z-score is 2.77.
The same measure, in the same setting: then TCTAGCAGGCCAAAGGGTCACTCAAGAGGTACGG, with 3.89; and ATCGAAAGGTCGCGAGGTGAGTATACAGAAAGGC, with 5.26; and CGTCCAAGGTCAAGGTCATTGAAAGAGACTCGAA, with 6.18.
Turning to CGTCAAAGTTCAGCTAAGGTAACGTAAAGCACGC, the PBM binding z-score worked out at 3.68.
Still for that read-out and setting: as for CCGAGTAGTTTATGGGGCATTCAGGCAACGGTGA, the figure is 0.806.
The same measure, in the same setting: as for CCAGACAGGTGCGAAGGTAACTCAGCCTCGATTA, the figure is -0.406.
In turn, ACAGACAGGTGATGAAGGTAACTGAGGCTATCAT had a PBM binding z-score of 0.0902.
On the same count and under the same terms, as for AGGCAAAGTTCATCTAGGTAACGTAAGATATGCT, the figure is 4.88.
On the same count and under the same terms, as for AGAATGAGGTTATACGTTGATCAGGGAAGAAAGT, the figure is 3.37; as for TCTTGTAGATCAGCAGGTTAATAAAGCTGGCCAA, 0.462; as for GTACCAGGGTGAATAGGTCGTTGATGAGTAGGCG, 2.09.
The same measure, in the same setting: then CCGACAGGGGCAAAGGTTACCATACTCAGTACGA, with 4.74.
